The text below walks through data of PubChem BioAssay.

Results with a measured potency or affinity are listed apart. Activity calls are given as the source filed them.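 The calls were made as follows: active = a fitted half-maximal concentration no higher than twice the top valid tested dose, with signal falling as cells die; inconclusive = flat curve between -70% and -30%, or poor fit; inactive = the rest, including signal rising instead of falling.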

This test is described as follows: viability loss in HeLa cells – cell-based, ATP luminescence, cherry-pick samples, cytotoxicity control, dose response (AID 687004).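 Also: 0% = neutral control median and -100% = staurosporine 10 µM control median.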 Particulars: ATP luminescence (CellTiter-Glo), 48 h; series mostly up to 26 µM; activity change, negative = cytotoxicity: at the top concentration.
Turning to `CO[C@@H]1CN(C)C(=O)c2cc(NC(=O)C3CCOCC3)ccc2OC[C@H](C)NC[C@@H]1C`, the “activity change, negative = cytotoxicity” value is 6.41% [at 23.5 µM] (inactive).

`CC(=O)N[C@H]1CC[C@@H](CCNC(=O)C2CCC2)O[C@H]1CO`: the “activity change, negative = cytotoxicity” value is 1.04% (inactive).

Regarding `Cc1ccccc1N(CC(=O)NCCSC1CCCCC1)S(=O)(=O)c1ccccc1`, the “activity change, negative = cytotoxicity” value was 1.89% (inactive).

As to `Cc1ccc(OCC(=O)NC(C)c2ccccc2)cc1` (centres undefined), the “activity change, negative = cytotoxicity” value is 9.89% (inactive).

On to `CCOC(=O)CSc1ncnc2c1cnn2-c1ccc(Cl)cc1`, for which the “activity change, negative = cytotoxicity” value is -1.93% (inactive).

Turning to `CCN1C(=S)N[C@@H](c2cccc(F)c2)C(C(=O)OC)=C1C`, the “activity change, negative = cytotoxicity” value is 10.2% (inactive).

Regarding `O=C(c1cccc(F)c1)N1C[C@H]2[C@@H](c3ccccc31)[C@@H](CO)N2Cc1cocn1`, the “activity change, negative = cytotoxicity” value is 13.6% (inactive).

With `CC(=O)N1[C@H](CO)[C@H](c2ccc(-c3ccccc3)cc2)[C@@H]1CNC(=O)C1CC1`, the “activity change, negative = cytotoxicity” value was -3.41% (inactive).

Consider `CCN(CC)CC(=O)N(CC(=O)Nc1c(C)cc(C)cc1C)C1CCCCC1`, for which the “activity change, negative = cytotoxicity” value is 12.3% (inactive).
